According to ChEMBL document CHEMBL1961873, “Compounds: GSK PKIS; Assays: Nanosyn kinase panel” (2012):

Columns and labels:
[1] = molecular target: T1, Ephrin type-B receptor 2 (Homo sapiens) (UniProt P29323); conditions: at 1 µM
T1 sequence (whole entry): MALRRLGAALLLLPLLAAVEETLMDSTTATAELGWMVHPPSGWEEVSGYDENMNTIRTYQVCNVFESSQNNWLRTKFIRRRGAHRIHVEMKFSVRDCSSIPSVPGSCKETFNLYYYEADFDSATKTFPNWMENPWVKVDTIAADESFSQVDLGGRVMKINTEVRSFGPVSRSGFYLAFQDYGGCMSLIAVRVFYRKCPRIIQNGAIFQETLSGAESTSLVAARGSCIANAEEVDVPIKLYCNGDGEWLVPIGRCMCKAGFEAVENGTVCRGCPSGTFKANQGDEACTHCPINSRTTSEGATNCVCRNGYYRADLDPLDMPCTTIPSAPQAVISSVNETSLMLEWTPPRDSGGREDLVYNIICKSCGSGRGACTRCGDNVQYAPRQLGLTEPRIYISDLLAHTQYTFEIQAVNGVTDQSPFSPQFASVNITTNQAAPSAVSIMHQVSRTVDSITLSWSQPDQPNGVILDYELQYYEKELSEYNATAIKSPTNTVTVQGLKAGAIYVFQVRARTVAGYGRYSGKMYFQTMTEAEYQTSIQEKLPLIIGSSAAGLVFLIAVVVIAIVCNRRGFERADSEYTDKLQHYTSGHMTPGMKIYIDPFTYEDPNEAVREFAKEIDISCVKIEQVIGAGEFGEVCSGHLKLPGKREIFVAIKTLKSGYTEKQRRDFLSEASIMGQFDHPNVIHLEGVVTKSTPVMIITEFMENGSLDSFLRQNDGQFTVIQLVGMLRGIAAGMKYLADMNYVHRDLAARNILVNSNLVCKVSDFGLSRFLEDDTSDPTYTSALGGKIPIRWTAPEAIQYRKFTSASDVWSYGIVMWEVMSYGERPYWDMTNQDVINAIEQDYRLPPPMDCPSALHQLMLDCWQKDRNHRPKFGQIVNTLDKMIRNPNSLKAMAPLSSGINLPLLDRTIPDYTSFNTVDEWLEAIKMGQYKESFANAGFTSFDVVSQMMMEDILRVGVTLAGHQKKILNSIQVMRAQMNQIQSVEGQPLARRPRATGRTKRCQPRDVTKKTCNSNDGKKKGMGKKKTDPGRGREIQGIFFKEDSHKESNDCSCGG

[2] = molecular target: T2, Ephrin type-B receptor 3 (Homo sapiens) (UniProt P54753); conditions: at 0.1 µM
T2 sequence (whole entry): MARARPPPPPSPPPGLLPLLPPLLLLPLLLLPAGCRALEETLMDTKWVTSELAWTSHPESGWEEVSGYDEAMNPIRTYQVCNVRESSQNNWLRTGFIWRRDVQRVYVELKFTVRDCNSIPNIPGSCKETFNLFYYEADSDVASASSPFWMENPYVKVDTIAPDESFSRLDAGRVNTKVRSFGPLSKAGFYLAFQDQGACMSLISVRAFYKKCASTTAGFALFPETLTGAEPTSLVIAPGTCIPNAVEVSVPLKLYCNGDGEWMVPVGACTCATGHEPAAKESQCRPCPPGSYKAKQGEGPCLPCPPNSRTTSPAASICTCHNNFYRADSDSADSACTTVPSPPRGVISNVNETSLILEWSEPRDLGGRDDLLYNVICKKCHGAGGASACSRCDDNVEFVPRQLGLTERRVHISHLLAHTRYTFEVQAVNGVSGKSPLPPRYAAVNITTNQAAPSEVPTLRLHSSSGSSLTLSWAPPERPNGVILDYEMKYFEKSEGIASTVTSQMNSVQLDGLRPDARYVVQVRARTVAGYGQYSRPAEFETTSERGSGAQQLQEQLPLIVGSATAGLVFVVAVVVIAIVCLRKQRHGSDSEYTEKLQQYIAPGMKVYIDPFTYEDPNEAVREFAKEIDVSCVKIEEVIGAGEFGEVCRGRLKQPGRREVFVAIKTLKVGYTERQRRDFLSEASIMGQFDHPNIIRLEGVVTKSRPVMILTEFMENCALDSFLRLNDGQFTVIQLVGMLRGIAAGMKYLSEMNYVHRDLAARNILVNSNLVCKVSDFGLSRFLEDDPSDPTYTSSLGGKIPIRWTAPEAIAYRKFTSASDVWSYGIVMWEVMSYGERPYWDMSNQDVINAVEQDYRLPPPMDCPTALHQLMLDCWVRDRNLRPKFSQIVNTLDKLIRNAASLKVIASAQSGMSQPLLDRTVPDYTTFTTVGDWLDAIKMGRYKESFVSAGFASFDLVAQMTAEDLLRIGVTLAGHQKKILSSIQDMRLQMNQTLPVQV

[3] = molecular target: T2, Ephrin type-B receptor 3 (Homo sapiens); conditions: at 1 µM
[4] = molecular target: T3, Ephrin type-B receptor 4 (Homo sapiens) (UniProt P54760); conditions: at 0.1 µM
T3 sequence (whole entry): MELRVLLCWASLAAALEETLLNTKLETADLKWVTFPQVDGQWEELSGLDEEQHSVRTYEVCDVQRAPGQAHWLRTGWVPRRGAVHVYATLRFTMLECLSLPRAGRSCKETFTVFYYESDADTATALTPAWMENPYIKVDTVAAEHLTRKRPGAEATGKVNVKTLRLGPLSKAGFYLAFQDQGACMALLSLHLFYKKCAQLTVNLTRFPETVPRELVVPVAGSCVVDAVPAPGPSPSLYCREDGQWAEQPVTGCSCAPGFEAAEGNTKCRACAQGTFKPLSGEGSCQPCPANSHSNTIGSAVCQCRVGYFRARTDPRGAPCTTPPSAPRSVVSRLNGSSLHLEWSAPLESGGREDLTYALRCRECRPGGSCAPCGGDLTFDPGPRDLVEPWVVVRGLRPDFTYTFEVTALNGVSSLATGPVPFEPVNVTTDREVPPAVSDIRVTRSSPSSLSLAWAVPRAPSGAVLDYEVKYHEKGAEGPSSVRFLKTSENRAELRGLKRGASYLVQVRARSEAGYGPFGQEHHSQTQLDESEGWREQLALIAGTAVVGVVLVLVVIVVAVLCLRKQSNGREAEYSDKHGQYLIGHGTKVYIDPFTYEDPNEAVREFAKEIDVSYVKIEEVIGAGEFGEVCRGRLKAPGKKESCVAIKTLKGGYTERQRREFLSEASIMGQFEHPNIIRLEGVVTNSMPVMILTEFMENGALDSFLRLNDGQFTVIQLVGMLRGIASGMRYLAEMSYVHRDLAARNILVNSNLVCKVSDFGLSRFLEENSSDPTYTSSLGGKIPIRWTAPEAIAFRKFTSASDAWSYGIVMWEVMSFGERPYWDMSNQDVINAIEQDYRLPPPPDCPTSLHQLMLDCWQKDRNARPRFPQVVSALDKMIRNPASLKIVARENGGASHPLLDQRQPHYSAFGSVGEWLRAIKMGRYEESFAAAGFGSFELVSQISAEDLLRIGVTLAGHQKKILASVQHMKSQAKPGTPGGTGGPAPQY

[5] = molecular target: T3, Ephrin type-B receptor 4 (Homo sapiens); conditions: at 1 µM
[6] = molecular target: Receptor tyrosine-protein kinase erbB-2 (Homo sapiens) (UniProt P04626); conditions: at 0.1 µM
Sequence of Receptor tyrosine-protein kinase erbB-2 (Homo sapiens) (P04626 whole entry): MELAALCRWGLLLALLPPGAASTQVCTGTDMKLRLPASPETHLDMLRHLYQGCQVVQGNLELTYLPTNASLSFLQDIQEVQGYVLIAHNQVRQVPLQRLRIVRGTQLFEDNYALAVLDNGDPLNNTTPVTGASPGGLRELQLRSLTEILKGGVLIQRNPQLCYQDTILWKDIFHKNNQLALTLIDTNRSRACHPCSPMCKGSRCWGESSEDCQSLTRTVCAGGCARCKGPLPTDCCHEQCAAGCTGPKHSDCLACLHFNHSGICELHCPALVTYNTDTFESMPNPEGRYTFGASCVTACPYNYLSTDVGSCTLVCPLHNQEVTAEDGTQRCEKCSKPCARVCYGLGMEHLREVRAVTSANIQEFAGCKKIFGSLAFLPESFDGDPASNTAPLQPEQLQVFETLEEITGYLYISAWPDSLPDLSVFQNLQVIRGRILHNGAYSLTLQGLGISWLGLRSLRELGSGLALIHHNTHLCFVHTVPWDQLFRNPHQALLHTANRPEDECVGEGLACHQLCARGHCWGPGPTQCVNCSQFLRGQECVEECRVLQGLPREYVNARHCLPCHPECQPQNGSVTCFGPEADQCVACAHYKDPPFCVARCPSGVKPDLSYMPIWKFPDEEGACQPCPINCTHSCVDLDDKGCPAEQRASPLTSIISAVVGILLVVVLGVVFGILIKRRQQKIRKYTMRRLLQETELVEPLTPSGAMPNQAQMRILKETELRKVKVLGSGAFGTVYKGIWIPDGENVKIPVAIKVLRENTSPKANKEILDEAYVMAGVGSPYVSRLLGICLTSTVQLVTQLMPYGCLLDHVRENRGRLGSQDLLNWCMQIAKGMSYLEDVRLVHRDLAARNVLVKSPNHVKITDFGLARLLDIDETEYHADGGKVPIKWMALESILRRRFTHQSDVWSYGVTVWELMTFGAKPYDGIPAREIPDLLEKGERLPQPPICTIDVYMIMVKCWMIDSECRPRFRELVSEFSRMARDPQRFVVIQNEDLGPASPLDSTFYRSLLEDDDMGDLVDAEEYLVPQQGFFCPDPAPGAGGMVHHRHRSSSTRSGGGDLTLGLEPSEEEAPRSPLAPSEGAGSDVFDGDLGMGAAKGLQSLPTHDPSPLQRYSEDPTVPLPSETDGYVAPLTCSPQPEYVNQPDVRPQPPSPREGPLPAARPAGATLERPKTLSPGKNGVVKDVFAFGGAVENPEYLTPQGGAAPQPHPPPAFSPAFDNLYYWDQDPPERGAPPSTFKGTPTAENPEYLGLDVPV

[7] = molecular target: Receptor tyrosine-protein kinase erbB-2 (Homo sapiens) (UniProt P04626); conditions: at 1 µM
[8] = molecular target: Receptor tyrosine-protein kinase erbB-4 (Homo sapiens) (UniProt Q15303); conditions: at 0.1 µM
[9] = molecular target: Receptor tyrosine-protein kinase erbB-4 (Homo sapiens) (UniProt Q15303); conditions: at 1 µM
[10] = molecular target: Tyrosine-protein kinase Fer (Homo sapiens) (UniProt P16591); conditions: at 0.1 µM
[11] = molecular target: Tyrosine-protein kinase Fer (Homo sapiens) (UniProt P16591); conditions: at 1 µM
[12] = molecular target: Tyrosine-protein kinase Fes/Fps (Homo sapiens) (UniProt P07332); conditions: at 0.1 µM
[13] = molecular target: Tyrosine-protein kinase Fes/Fps (Homo sapiens) (UniProt P07332); conditions: at 1 µM
[14] = molecular target: Fibroblast growth factor receptor 1 (Homo sapiens) (UniProt P11362); conditions: at 0.1 µM
Sequence of Fibroblast growth factor receptor 1 (Homo sapiens) (P11362 22-822 limits assumed): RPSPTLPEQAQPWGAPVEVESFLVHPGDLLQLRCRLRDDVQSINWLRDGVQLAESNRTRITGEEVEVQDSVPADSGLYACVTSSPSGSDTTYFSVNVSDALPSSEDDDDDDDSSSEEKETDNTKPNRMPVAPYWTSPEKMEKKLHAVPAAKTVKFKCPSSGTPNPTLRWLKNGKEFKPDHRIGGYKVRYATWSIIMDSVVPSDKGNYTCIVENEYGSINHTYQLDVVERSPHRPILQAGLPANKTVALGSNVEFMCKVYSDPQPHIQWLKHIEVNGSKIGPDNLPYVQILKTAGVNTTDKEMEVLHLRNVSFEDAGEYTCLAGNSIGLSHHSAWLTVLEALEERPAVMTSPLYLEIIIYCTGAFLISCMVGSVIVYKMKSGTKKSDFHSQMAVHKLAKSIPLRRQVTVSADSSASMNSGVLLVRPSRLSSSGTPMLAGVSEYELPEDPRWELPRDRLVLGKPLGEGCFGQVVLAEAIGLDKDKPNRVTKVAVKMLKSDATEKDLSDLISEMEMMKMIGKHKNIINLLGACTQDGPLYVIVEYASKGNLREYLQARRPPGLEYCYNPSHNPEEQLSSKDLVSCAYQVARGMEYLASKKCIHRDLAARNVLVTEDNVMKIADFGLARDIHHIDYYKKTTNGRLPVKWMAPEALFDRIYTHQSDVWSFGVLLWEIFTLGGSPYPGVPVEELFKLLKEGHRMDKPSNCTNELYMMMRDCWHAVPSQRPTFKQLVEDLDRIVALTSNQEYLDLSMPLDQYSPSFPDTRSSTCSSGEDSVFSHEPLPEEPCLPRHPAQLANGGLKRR

[15] = molecular target: Fibroblast growth factor receptor 1 (Homo sapiens) (UniProt P11362); conditions: at 1 µM
[16] = molecular target: Fibroblast growth factor receptor 2 (Homo sapiens) (UniProt P21802); conditions: at 0.1 µM
Sequence of Fibroblast growth factor receptor 2 (Homo sapiens) (P21802 22-821 limits assumed): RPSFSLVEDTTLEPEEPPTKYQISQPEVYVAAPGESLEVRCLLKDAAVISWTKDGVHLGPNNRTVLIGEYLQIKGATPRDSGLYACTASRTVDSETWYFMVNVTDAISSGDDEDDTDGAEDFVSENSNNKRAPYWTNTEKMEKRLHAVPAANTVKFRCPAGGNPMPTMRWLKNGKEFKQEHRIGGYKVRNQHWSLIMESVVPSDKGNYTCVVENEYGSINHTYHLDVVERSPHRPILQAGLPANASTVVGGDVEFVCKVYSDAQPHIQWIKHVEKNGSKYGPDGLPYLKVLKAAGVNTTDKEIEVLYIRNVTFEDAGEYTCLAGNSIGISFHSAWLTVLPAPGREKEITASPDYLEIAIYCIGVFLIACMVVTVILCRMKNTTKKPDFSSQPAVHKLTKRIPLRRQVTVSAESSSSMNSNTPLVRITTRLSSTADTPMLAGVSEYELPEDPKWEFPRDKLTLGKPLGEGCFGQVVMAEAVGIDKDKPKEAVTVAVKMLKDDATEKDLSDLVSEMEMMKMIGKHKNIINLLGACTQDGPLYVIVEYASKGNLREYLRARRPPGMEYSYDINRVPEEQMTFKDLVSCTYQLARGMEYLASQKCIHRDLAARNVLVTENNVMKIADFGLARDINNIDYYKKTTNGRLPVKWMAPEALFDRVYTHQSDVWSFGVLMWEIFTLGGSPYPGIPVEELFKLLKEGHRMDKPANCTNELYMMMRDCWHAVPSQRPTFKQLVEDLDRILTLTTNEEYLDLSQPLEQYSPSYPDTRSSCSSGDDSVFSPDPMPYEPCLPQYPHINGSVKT

[17] = molecular target: Fibroblast growth factor receptor 2 (Homo sapiens) (UniProt P21802); conditions: at 1 µM
[18] = molecular target: Fibroblast growth factor receptor 3 (Homo sapiens) (UniProt P22607); conditions: at 0.1 µM
Sequence of Fibroblast growth factor receptor 3 (Homo sapiens) (P22607 23-806 limits assumed): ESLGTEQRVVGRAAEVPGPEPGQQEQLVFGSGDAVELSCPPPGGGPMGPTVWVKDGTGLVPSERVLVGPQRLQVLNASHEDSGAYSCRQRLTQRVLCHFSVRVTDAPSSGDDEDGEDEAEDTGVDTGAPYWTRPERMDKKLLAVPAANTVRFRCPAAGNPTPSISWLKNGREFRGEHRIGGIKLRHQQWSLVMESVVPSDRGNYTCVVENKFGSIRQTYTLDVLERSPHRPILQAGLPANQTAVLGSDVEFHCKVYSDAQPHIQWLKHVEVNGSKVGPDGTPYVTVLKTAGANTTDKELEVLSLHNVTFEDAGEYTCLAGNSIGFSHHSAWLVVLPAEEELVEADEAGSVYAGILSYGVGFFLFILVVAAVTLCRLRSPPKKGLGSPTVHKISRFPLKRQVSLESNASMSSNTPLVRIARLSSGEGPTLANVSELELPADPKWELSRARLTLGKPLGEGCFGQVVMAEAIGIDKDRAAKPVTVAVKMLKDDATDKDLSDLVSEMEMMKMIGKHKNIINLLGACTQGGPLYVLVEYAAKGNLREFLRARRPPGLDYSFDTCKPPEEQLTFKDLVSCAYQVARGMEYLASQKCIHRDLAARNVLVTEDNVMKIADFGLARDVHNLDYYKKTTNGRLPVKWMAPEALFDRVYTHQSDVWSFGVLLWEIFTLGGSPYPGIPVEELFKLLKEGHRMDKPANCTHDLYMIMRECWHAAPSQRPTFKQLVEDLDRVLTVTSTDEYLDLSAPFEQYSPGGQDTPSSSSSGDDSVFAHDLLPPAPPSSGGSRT

[19] = molecular target: Fibroblast growth factor receptor 3 (Homo sapiens) (UniProt P22607); conditions: at 1 µM
[20] = molecular target: Fibroblast growth factor receptor 4 (Homo sapiens) (UniProt P22455); conditions: at 0.1 µM;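 further: values are mean percent inhibition of FGFR4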
Sequence of Fibroblast growth factor receptor 4 (Homo sapiens) (P22455 22-802 limits assumed): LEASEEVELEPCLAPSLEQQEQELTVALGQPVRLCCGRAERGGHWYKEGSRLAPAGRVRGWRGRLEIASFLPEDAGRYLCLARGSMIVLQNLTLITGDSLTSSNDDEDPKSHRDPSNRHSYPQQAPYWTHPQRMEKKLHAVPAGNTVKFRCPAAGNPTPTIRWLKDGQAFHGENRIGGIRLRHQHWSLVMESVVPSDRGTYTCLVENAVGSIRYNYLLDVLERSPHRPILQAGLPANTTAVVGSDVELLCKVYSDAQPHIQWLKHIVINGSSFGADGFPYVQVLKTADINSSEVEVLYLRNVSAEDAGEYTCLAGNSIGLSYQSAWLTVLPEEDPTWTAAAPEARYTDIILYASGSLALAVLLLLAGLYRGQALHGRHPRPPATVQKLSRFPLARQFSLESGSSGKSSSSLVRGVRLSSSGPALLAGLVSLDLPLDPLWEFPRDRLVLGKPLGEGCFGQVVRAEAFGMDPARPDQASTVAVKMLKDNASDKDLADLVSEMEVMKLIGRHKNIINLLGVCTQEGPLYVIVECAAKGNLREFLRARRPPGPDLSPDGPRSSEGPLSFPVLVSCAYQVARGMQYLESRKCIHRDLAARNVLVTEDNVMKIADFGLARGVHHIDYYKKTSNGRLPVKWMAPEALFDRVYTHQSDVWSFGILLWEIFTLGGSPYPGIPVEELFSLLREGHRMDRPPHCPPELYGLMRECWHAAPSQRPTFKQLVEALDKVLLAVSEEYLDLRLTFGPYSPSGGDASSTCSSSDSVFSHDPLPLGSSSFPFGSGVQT

Compound | inhibition [1] [%] | inhibition [2] [%] | inhibition [3] [%] | inhibition [4] [%] | inhibition [5] [%] | inhibition [6] [%] | inhibition [7] [%] | inhibition [8] [%] | inhibition [9] [%] | inhibition [10] [%] | inhibition [11] [%] | inhibition [12] [%] | inhibition [13] [%] | inhibition [14] [%] | inhibition [15] [%] | inhibition [16] [%] | inhibition [17] [%] | inhibition [18] [%] | inhibition [19] [%] | inhibition [20] [%]
CS(=O)(=O)CCNCc1ccc(-c2ccc3ncnc(Nc4ccc(OCc5ccccc5)c(Br)c4)c3c2)o1 | 6.61 | -1.4 | -0.23 | -1.9 | -0.22 | 10.8 | 73.5 | 42.6 | 79.8 | 2.74 | 4.54 | 2.7 | 1.88 | -3.67 | 4.36 | 1.07 | 4.45 | 0.3 | 1.62 | -4.71
Cc1ccc(NC(=O)c2ccoc2)cc1-c1ccc(C(=O)NCC2CC2)cc1 | 5.88 | 3.21 | 3.35 | 0.88 | 0.82 | 5.47 | 5.7 | 8.06 | 10.6 | 0.47 | -0.39 | 2.83 | 1.55 | 11.2 | 3.99 | 0.64 | 3.44 | 2.69 | 5.14 | 1.47
N#Cc1ccc(Oc2nccc(-c3c(-c4ccc(F)cc4)ncn3C3CCNCC3)n2)cc1 | 10.3 | 5.17 | 5.31 | -0.34 | 2.48 | 4.34 | 2.33 | 9.54 | 11.9 | 3.43 | 4.07 | 4.54 | 4.03 | -0.69 | 5.45 | 3.13 | 6.84 | 3.14 | 5.22 | 0.73
COc1cc(Nc2ncc3c(C)nc(-c4cccc(Oc5ccccc5)c4)n3n2)cc(OC)c1OC | 8.52 | 4.24 | 1.21 | 2.59 | 2.97 | 1.99 | -3.48 | 7.04 | 8.43 | 3.91 | 7.1 | 2.66 | 3.2 | 2.41 | -0.38 | 0.66 | 5.14 | 3.25 | 3.03 | 1.38
COc1cc2ncn(-c3cc(OCc4cccs4)c(C(N)=O)s3)c2cc1OC | 20.8 | -3.17 | -3.49 | -2.89 | -2.46 | 5.9 | 12.5 | 1.73 | 6.6 | 5.05 | 12.9 | 1.87 | 1.21 | -3.02 | 7.33 | 1.75 | 15.3 | 1.72 | 12.4 | -0.52
CCS(=O)(=O)c1ccc(OC)c(Nc2ncc(-c3ccccc3Cl)o2)c1 | 8.86 | 4.07 | 3.23 | 1.77 | 1.22 | -1.67 | 1.42 | 4.14 | 4.95 | -0.76 | 2.34 | 0.35 | 0.33 | 2.09 | 7.29 | 6.83 | 33 | 6.65 | 32.4 | 3.96
COc1cc(C)c(N(C)C(=O)CN(C)C)cc1Nc1nc(Nc2cccc(F)c2C(N)=O)c2cc[nH]c2n1 | 4.5 | -1.17 | -3.39 | -2.25 | -3.91 | -0.03 | -3.53 | 4.41 | 4.97 | 9.81 | 23 | 5.04 | 10.7 | 0.07 | -3.58 | -2.28 | -2.01 | -0.36 | -2.8 | -3.66
